Data: PubChem BioAssay (NCI)
This is part of a sample that, as a whole, favours compounds with a hit. Of some 83,000 tested, about 20% had one in any assay.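 Results are percent growth after 48 hours of single-concentration exposure. 100 means growth as in untreated cells, lower positive values show inhibition; negative values down to -100 show cell death.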 A number with no mark means an inactive call. Active and inactive are the calls of the source.

The compounds below were run on SW-620 colon (assay: NCI-60 one-dose screen, 48 h (100 = growth as untreated, 0 = no growth, -100 = all killed)). Conditions: 10 µM unless noted.
Procedure: Growth inhibition of the SW-620 human tumor cell line is measured as a screen for anti-cancer activity. Cells are grown in 96 well plates and exposed to the test compound for 48 hours. Compounds are tested at a single concentration, which is 10^-5 M for most compounds. The reported endpoint is percent growth (GI% or GIPRCNT), where numbers from 0 - 100% represent growth inhibition, and numbers from -100% - 0 represent cell death. For example, a value of 40 represents 60% growth inhibition. A value of 0 means no net growth occurred over the course of the experiment. A value of -40 indicates 40% of cells at the beginning of the experiment died by the end of the experiment. A value of -100 means all cells are dead at the end of the experiment.
NCI-60 Human Tumor Cell Lines Screen was performed using the standard one-dose NCI protocol, which is described in more detail at https://dtp.cancer.gov/discovery_development/nci-60/default.htm.
Compounds with GIPRCNT values below 10 were considered active. Activity score was based on GIPRCNT using the following formula: […]
Score is 0 for GIPRCNT values of 100 or above, 50 for GIPRCNT values of 0, and 100 for GIPRCNT values of -100.

Row | SMILES | growth
1 | COc1ccc(C(=O)COC(=O)[C@H](C[Se][Se]C[C@H](NC(=O)c2ccc(Br)cc2F)C(=O)OCC(=O)c2ccc(OC)cc2)NC(=O)c2ccc(Br)cc2F)cc1 | -59.7% (active)
2 | O=C1c2ccccc2NC(n2sc3ccccc3c2=O)N1c1ccccc1 (stereo not given) | 104%
3 | COc1ccc(-c2conc2-c2ccccc2)cc1 | 19.8%
4 | COc1ccc(-c2[nH]c3ccc(OC)cc3c2/C=C(\C#N)S(=O)(=O)c2ccccc2)cc1 | 32.8%
5 | CCCCn1c(-c2ccc(-c3nc(-c4ccc(Cl)cc4)no3)cc2)nc(-c2ccccc2)c1-c1ccccc1 | 88.8%
6 | CC([C@H]1CCC2C3CCC4C(=O)C(NC=O)=CC[C@]4(C)C3CC[C@@]21C)N(C)C (stereo not given in full) | -48.5% (active)
7 | O=C(CCc1nnc(-c2c(Cl)cccc2Cl)o1)c1nc2ccccc2[nH]1 | 35.8%
8 | COc1cc(OCc2cccc(-c3ccc(C(O)c4nccs4)cc3)c2C)cc(OC)c1CNCCNC(C)=O (stereo not given) | 97.8%
9 | CCCCOc1nc2c(C)cccc2cc1-c1cc(-c2ccc(Cl)cc2)nc(-c2ccc(Cl)cc2)c1 | 98.4%
10 | COc1ccc(NC(=O)n2nc(/C=C\c3ccc(O)c(OC)c3)cc2/C=C\c2ccc(O)c(OC)c2)cc1 | 27.1%
11 | Cc1ccc(-c2nc(SCC(=O)Nc3nc(-c4ccc(Cl)cc4)cs3)[nH]c(=O)c2C#N)cc1 | 107%
12 | CCOC(=O)c1sc2ncc(-c3ccc(OC)cc3)n2c1C | 94.1%
13 | CCOC(=O)c1c(C)nc2c(c1N)CC(=O)N2Cc1ccc(F)cc1 | 92.2%
14 | CCc1cccc2c1S/C(=C/c1ccc(Cl)cc1)C2=O | 94.5%
15 | OC(c1ccccc1)C(NC(Cc1ccccc1)c1ccccc1)c1ccccc1 (stereo not given) | 90%
16 | Oc1ccc(-c2nc3ccc4[nH]ncc4c3c3c2CCCC3)c2cccnc12 | 7.64% (active)
17 | O=c1c2cc(F)ccc2sc2c(NCCCNCCO)nc3ccccc3c12 | -78.3% (active)
18 | COc1ccccc1/C=C1\Oc2cc(OCCN3CCC(Cc4ccccc4)CC3)ccc2C1=O | 69.1%
19 | Cn1cc(-c2cc3ncnc(Nc4ccc(CC(=O)Nc5cc(C(C)(C)C)on5)cc4)c3s2)cn1 | 38.8%
20 | CCN1C(=O)N(CC)C2Nn3c(s/c(=C\c4ccc([N+](=O)[O-])cc4)c3=O)=NC21 (stereo not given) | 60.2%

Row | SMILES | growth
21 | C[C@]12CC[C@@H]3c4cc(OC(F)F)c(OS(N)(=O)=O)cc4CC[C@H]3[C@@H]1CC[C@@H]2OS(N)(=O)=O | 22%
22 | Nc1nc2ccccc2c2c(=O)c3cc(F)ccc3sc12 | 107%
23 | Clc1ccc2c(c1)N(CCCN1CCCC1)c1ccccc1S2 | 26.2%
24 | c1cc2nc(-c3cn[nH]c3)c3c(c2cc1-c1cn[nH]c1)C1CCC3C1 (stereo not given) | 77.5%
25 | Cc1ccc2c(-c3cc(-c4ccccc4)nc(N)c3C#N)cc(=O)oc2c1 | 107%
26 | COc1ccc(CNC(=O)[C@H](O)[C@@H](N)Cc2ccccc2)cc1 | 104%
27 | Cc1nn(-c2ccccc2)c(-n2ccnc2)c1/C=N/Nc1nc(-c2ccc(Cl)c(Cl)c2)cs1 | 30.6%
28 | CCc1ccc(Oc2c(-c3ccc(OCc4ccc(Cl)cc4)cc3O)n[nH]c2C(F)(F)F)cc1 | 17.4%
29 | CCOC(=O)c1c(C)oc2ncnc(N3CCN(C(=O)COc4ccc(C(C)(C)C)cc4)CC3)c12 | 99.8%
30 | O=c1ccc(N=Nc2ccccc2)ccc1Cl | -3.18% (active)
31 | Cc1ccc(NC2=C(Cl)C(=O)c3nc(C)ccc3C2=O)cc1 | -30.7% (active)
32 | Nc1nc(-c2cccc3ccccc23)cc2ccccc12 | 19.4%
33 | COc1ccc(CN2c3ccccc3CCc3ccccc32)cc1F | 20.5%
34 | CCc1ccc(Oc2c(-c3ccc(OCCc4cccc(C(F)(F)F)c4)cc3O)n[nH]c2C(F)(F)F)cc1 | 14.7%
35 | CN(C)CCN1CCN(c2ncccc2C2Nc3ccccc3-n3cccc32)CC1 (stereo not given) | 97.8%
36 | CNC(=O)c1cc(-n2ccc3cc(NC(=O)c4ccc(N5CCOCC5)c(C(F)(F)F)c4)ccc32)ccn1 | 75.9%
37 | CCn1cnc2c1c(=O)[nH]c(=O)n2CC1CCC(CNS(=O)(=O)c2ccc(OC3CCOCC3)c(F)c2)CC1 (stereo not given) | 65.1%
38 | COc1ccc(OC)c(/C=C/c2nnc(Nc3ccccc3)o2)c1 | 113%
39 | COc1cccc2c(=O)c3c(sc12)c(NCCCN)nc1ccccc13 | -48.7% (active)
40 | COc1ccc(/C=C(\C#N)n2nnc3c(F)cccc32)cc1 | 15.6%
